# From PubChem BioAssay
# Activity calls are given as the source filed them.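 The calls were made as follows, unless noted: active = visually confirmed hit in the image check and inhibition above 20%; inconclusive = visually confirmed hit but inhibition not above 20%; inactive = no visual hit in the image check.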
# Tests used:
# [1] = inhibitors of TNFa-induced NFkB p65 translocation, primary screen, imaging, HUVEC, MLSMR starter and 10KST1 sets (AID 438;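 active = inhibition above 20% together with a positive visual image hit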;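 also: compound added about 3h40 before a 20 min TNFalpha stimulation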;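 as to inhibition: signal is the nuclear over cytoplasmic p65 intensity ratio per well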); details: HUVEC TNFa-induced p65 nuclear translocation; cell count: measured here: nuclei count (cytotoxicity indicator), at 2.08 µM; inhibition: at 2 µM, stronger effect = higher value, 0% TNFa-plus-vehicle, 100% no-TNFa wells
# [2] = inhibitors of mutant huntingtin aggregation, primary screen, imaging, exon1htt(103Q)mCFP cells, high-content imaging (AID 483;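 active = visual image review flags a hit and inhibition of aggregation exceeds 20%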;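 also: compound exposure lasted 3 days before fixation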;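 as to nuclei count: percent of the per-plate median nuclei count of sample wells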); details: exon1htt(103Q)mCFP cell line, aggregate imaging, at 2 µM; inhibition of aggregation: stronger effect = higher value; nuclei count: measured here: cell count, toxicity
# [3] = inhibitors of E-selectin induction by TNFa, primary screen, imaging, HUVEC, immunofluorescence, MLSMR starter and 10KST1 sets (AID 487); details: HUVEC TNFalpha-induced E-selectin immunofluorescence imaging, at 2 µM; inhibition: stronger effect = higher value; nuclei count: measured here: cell number, toxicity;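 as to inhibition: signal is fraction of cell area covered by stained E-selectin grains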;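 as to nuclei count: 100% = median nuclei count of all wells on the same plate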
# [4] = biological target: Voltage-gated potassium channel subunit beta-2 (Rattus norvegicus) (UniProt P62483); assay: KvBeta enzyme negative modulators, primary screen, biochemical, NADPH fluorescence (AID 622;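 active = fluorescence slope higher than the sample average by over 3 SD, cut at about -0.22 in these data, passing the limit was not always enough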;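 also: slope of raw intensity against log time taken from 70 to 1610 s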); details: recombinant KvBeta, 4-cyanobenzaldehyde reduction, at 10 µM, stronger effect = higher value
# Chain of Voltage-gated potassium channel subunit beta-2 (Rattus norvegicus) (P62483 whole entry, looked up): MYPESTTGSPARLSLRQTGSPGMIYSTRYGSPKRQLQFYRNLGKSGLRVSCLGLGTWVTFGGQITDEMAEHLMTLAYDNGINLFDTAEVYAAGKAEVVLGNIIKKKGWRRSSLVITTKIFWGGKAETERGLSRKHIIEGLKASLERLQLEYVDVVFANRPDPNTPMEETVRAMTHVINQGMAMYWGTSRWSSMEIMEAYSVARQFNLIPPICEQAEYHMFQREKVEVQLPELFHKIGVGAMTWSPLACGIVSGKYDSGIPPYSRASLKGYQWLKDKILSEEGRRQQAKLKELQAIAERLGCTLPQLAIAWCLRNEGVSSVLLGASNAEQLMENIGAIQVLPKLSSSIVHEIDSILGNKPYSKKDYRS
# [5] = biological target: Voltage-gated potassium channel subunit beta-2 (Rattus norvegicus) (UniProt P62483); assay: KvBeta positive modulators, primary screen, biochemical, NADPH fluorescence (AID 623;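 active = NADPH fluorescence slope more negative than the mean of all samples by about 3 SD, 99.7% confidence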;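 also: fluorescence intensity change per second fitted from 20 to 320 s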); details: Recombinant KvBeta, NADPH fluorescence decrease slope, 10 min; at 10 µM; stronger effect = lower value
# [6] = biological target: Alpha-2C adrenergic receptor (Homo sapiens) (UniProt P18825); assay: modulators of alpha2C/GIRK thallium flux, primary screen, cell-based, HEK293 alpha2C/GIRK1/2 (AID 624;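 active = fluorescence slope after compound addition differing from the mean of all screened samples at 99.7% confidence, in either direction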;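 also: slope of fluorescence ratio to pre-addition baseline per second over 15 to 24 s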); details: thallium flux BTC fluorescence, at 10 µM, actives lie on both sides
# Chain of Alpha-2C adrenergic receptor (Homo sapiens) (P18825 whole entry, looked up): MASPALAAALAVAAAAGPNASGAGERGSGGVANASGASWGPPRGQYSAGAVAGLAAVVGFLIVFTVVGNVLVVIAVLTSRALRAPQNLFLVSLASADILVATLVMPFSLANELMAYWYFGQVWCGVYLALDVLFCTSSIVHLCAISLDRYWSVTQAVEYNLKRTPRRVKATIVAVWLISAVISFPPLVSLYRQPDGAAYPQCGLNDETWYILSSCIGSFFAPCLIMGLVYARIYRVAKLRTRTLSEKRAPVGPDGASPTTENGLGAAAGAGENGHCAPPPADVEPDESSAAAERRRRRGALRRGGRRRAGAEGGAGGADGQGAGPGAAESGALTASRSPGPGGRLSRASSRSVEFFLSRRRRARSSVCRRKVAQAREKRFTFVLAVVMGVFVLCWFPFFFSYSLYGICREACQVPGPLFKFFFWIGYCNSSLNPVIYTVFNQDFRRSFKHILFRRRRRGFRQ
# [7] = inhibitors of Sendai virus-induced IRF3 signaling, primary screen, TLR/RLR signaling modifier project, cell-based, Sendai virus stimulus, luciferase, 10K MLSCN set (AID 602276;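 active = inhibition at or above 50% at 10 µM; inactive = inhibition below 50%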;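 also: firefly luciferase from ISG56 promoter only with Renilla not read in this screen; 0% = Sendai virus plus DMSO and 100% = medium plus DMSO without virus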); details: HEK293 RL24 IRF3 luciferase reporter, at 10 µM, stronger effect = higher value
# [8] = inhibitors of poly I:C-induced TLR3 signaling, primary screen, cell-based, poly I:C stimulus, luciferase, 10K MLSCN set (AID 602277;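 active = inhibition of the reporter signal at or above 50%; inactive = inhibition below 50%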); details: HEK293-TLR3 RL24 IRF3 luciferase reporter, at 10 µM, stronger effect = higher value
Structure (SMILES),cell count [1],inhibition [1],inhibition of aggregation [2],nuclei count [2] [%],inhibition [3],nuclei count [3] [%],fluorescence slope [4],NADPH fluorescence slope [5],slope [6],inhibition [7],inhibition [8]
COc1ccccc1CC1(C)NC(=O)N(CC(=O)Nc2cc(C)on2)C1=O (configuration not stated),471,-14.8% (inactive),14.1% (inactive),88.8,-28.8% (inactive),158,-0.598 (inactive),-2.5e-05 (inactive),0.006 (inactive),9.53% (inactive),16.4% (inactive)
O=C(CSc1ncnc2c1cnn2-c1ccccc1)Nc1ccccc1,316,2.4% (inactive),8.4% (inactive),106,-42% (inactive),115,-0.493 (inactive),-1.4e-05 (inactive),0.00569 (inactive),13.5% (inactive),23.8% (inactive)
Fc1ccc(C(c2nnnn2Cc2ccco2)N2CCN(C3CCCCC3)CC2)cc1 (configuration not stated),297,-3.3% (inactive),11.4% (inactive),98,-98.2% (inactive),130,-0.552 (inactive),3.4e-05 (inactive),0.00429 (inactive),-10.1% (inactive),-16.4% (inactive)
COc1ccc(N2CCN(CCCNC(=O)C3(S(=O)(=O)c4ccc(Cl)cc4)CC3)CC2)cc1,447,-6.2% (inactive),8.8% (inactive),101,-86% (inactive),115,-0.565 (inactive),1.2e-05 (inactive),0.00533 (inactive),-9.9% (inactive),-1.93% (inactive)
COC(=O)c1cn(NC(=O)C2CCCO2)c(=O)c2ccccc12 (configuration not stated),415,-2.5% (inactive),12.6% (inactive),103,-39.1% (inactive),89.7,-0.462 (inactive),-3.7e-05 (inactive),0.0068 (inactive),11.6% (inactive),20.9% (inactive)
CCn1c(=O)c2cc(S(=O)(=O)NCc3ccccc3)ccc2n(CC)c1=O,404,-2.3% (inactive),-3.8% (inactive),104,0.2% (inactive),126,-0.573 (inactive),1.7e-05 (inactive),0.00625 (inactive),11.6% (inactive),3.23% (inactive)
O=C(Cn1c(=O)n(CC2CCCO2)c(=O)c2ccccc21)c1ccccc1 (configuration not stated),361,4.4% (inactive),1.4% (inactive),103,4.5% (inactive),111,-0.51 (inactive),-3.9e-05 (inactive),0.00589 (inactive),10.8% (inactive),16.3% (inactive)
Cc1cccn2c(=O)c3cc(C(=O)NC4CCCC4)c(=N)n(C4CCCC4)c3nc12,786,2.4% (inactive),-58% (inactive),107,-189% (inactive),126,-0.0946 (inactive),-1.1e-05 (inactive),0.00161 (inactive),17.5% (inactive),32.7% (inactive)
CCn1nc(C(=O)OCC(=O)N2CCc3ccccc32)c2ccccc2c1=O,301,-8.8% (inactive),4.1% (inactive),68.3,25.7% (inactive),96.8,-0.297 (inactive),2.7e-05 (inactive),0.00506 (inactive),-3.24% (inactive),13.2% (inactive)
CC(C)C(c1nnnn1CC1CCCO1)N1CCN(Cc2ccc3c(c2)OCO3)CC1 (configuration not stated),357,4.8% (inactive),-10.8% (inactive),113,-55.1% (inactive),110,-0.521 (inactive),-5.8e-05 (inactive),0.00548 (inactive),9.72% (inactive),12.5% (inactive)
CCC(C(=O)OCC(=O)Nc1c(C)n(C)n(-c2ccccc2)c1=O)c1ccccc1 (configuration not stated),640,6.8% (inactive),5.9% (inactive),89.5,-53% (inactive),122,-0.539 (inactive),5.3e-06 (inactive),0.00674 (inactive),7.71% (inactive),15.4% (inactive)
COc1ccc(S(=O)(=O)NCC(c2cccnc2)N2CCN(c3ccc(F)cc3)CC2)cc1C (configuration not stated),234,-19.1% (inactive),-4.9% (inactive),56.8,19.6% (inactive),87.7,-0.447 (inactive),1.7e-05 (inactive),0.00574 (inactive),13.6% (inactive),27.2% (inactive)
O=C(c1ccc(Cl)c(F)c1F)N1CCCC1,384,4.4% (inactive),-11.4% (inactive),112,-29.8% (inactive),70.2,-0.276 (inactive),1.2e-05 (inactive),0.00949 (inactive),-9.75% (inactive),11.3% (inactive)
Cc1nc(-c2cccc(N)c2)cs1,726,-11% (inactive),-14.5% (inactive),77.8,-35.4% (inactive),132,-0.514 (inactive),-1e-05 (inactive),0.00706 (inactive),-3.62% (inactive),-15.1% (inactive)
CCOCCCNC(=O)C1CCN(S(=O)(=O)c2c(C)noc2/C=C\c2ccc(OC)cc2)CC1,345,1.2% (inactive),32.8% (inactive),99.9,-122% (inactive),114,-0.36 (inactive),3.9e-05 (inactive),0.00493 (inactive),-4.28% (inactive),0.813% (inactive)
Cc1cc(NC(=O)CSc2nc3c(c(=O)n2Cc2ccccc2)SC(C)C3)no1 (configuration not stated),554,8% (inactive),-16.2% (inactive),77.3,15.8% (inactive),86.8,-0.417 (inactive),-6.8e-05 (inactive),0.00456 (inactive),-14.3% (inactive),-5.37% (inactive)
C/C(N)=C(/C#N)C(=O)COC(=O)c1cc(C)n(-c2ccc(F)cc2)c1C,717,10.2% (inactive),2.4% (inactive),116,-93.8% (inactive),146,-0.487 (inactive),1.6e-05 (inactive),0.00428 (inactive),15.2% (inactive),-211% (inactive)
Cc1oc(-c2ccc(Cl)cc2)nc1CS(=O)CC(=O)NCCCN(C)C1CCCCC1 (configuration not stated),584,3.8% (inactive),-6.2% (inactive),94.6,-47% (inactive),127,-0.603 (inactive),1.3e-05 (inactive),0.00462 (inactive),15.7% (inactive),30.4% (inactive)
COc1ccc(C2CC(c3ccccc3)Nc3nc(NC(=O)c4cccs4)nn32)cc1 (configuration not stated),413,1.4% (inactive),-6.8% (inactive),102,-156% (inactive),112,-0.372 (inactive),-7.5e-05 (inactive),0.00554 (inactive),18.4% (inactive),25.3% (inactive)
Cc1ccc(NC(=O)C2CCCN(S(=O)(=O)c3cnc[nH]3)C2)cc1C (configuration not stated),626,1.6% (inactive),11.8% (inactive),106,-102% (inactive),134,-0.527 (inactive),-2.9e-05 (inactive),0.00769 (inactive),20.9% (inactive),6.37% (inactive)
CCS(=O)(=O)N1CCCC(C(=O)NCCc2ccc(OC)c(OC)c2)C1 (configuration not stated),709,-12.8% (inactive),-9.5% (inactive),111,45.8% (inactive),109,-0.43 (inactive),4.5e-06 (inactive),0.00594 (inactive),-5.06% (inactive),-6.59% (inactive)
O=C(CCN1C(=O)C2C3C=CC(C3)C2C1=O)NCCc1ccccc1Cl (configuration not stated),408,10.7% (inactive),-1.6% (inactive),103,-111% (inactive),99.4,-0.498 (inactive),-2.1e-05 (inactive),0.00634 (inactive),-11.5% (inactive),-13.2% (inactive)
COCCCNC(=O)CCn1c(=O)c2ccccc2n(CC(=O)Nc2ccc(C)cc2C)c1=O,689,-7.3% (inactive),-6.5% (inactive),102,-48.2% (inactive),111,-0.502 (inactive),-1.8e-05 (inactive),0.00709 (inactive),8.73% (inactive),19% (inactive)
Cc1cc2nc(-c3ccco3)cc(C(F)(F)F)n2n1,903,3.5% (inactive),-18.7% (inactive),104,-56.6% (inactive),121,-0.578 (inactive),-1.8e-05 (inactive),0.00736 (inactive),10.1% (inactive),18.3% (inactive)
CC(C)c1nnc(NC(=O)CCC(=O)NCc2ccc3c(c2)OCO3)s1,571,11.2% (inactive),-5.1% (inactive),95.8,21.4% (inactive),97.3,-0.404 (inactive),-4.6e-05 (inactive),0.00581 (inactive),14.1% (inactive),13.8% (inactive)
CCN1CCN(c2ncc(C(=O)N3CCN(c4ccccc4OC)CC3)c3ccccc23)CC1,315,-2.5% (inactive),0.9% (inactive),97.8,13.2% (inactive),96.4,-0.466 (inactive),-4.4e-05 (inactive),0.00623 (inactive),0.246% (inactive),31.7% (inactive)
CCCOc1ccccc1C1CC(=O)Nc2cc3c(cc21)OCCO3 (configuration not stated),647,4.9% (inactive),6.6% (inactive),39.3,29.7% (inactive),97.2,-0.628 (inactive),-2e-05 (inactive),0.00236 (inactive),-3.13% (inactive),78% (active)
